HTT-AS promoter – Primary qHTS for Identification of Small Molecule Activators of Huntingtin-Antisense Promoter Activity; Potency, µM (titrated, usually from 57.5 µM), actives largely listed as activators; HEK293 HTT-AS promoter firefly luciferase reporter, 24 h; response scale: percent change from vehicle, -100% = no light; hit rate 0.24% among 48,000; further: nearly all actives have a fitted effect of over 55% in size
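Firefly luciferase readout (Dual-Glo, 10 min RT) after 24 h, 37 °C compound exposure (final up to 57.5 uM) of HEK293 reporter cells cultured 24 h beforehand; PTC124 at 50 uM final as control inhibitor; activity scaled vehicle 0%, zero RLU -100%.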
HTT promoter inh – Primary qHTS for Identification of Small Molecule Inhibitors of Huntingtin Promoter Activity | HEK293 HTT promoter firefly luciferase reporter, 24 h | Potency, µM (series often up to 57.5 µM), hits mostly inhibitors | hit rate 0.93% among 48,000; further: nearly all actives have a fitted effect of over 50% in size
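HEK293 Fluc reporter, 2,500 cells/well, 24 h pre-culture; cpds up to 57.5 uM final, 24 h 37 degrees C; Dual-Glo, 10 min RT; normalized vehicle = 0%, zero RLU = -100%.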
NTMT1 inhibitor – Primary qHTS for Inhibitors of N-terminal methyltransferase 1 (NTMT1): MTaseGlo Assay; Potency, µM (doses to about 114 µM), hits mostly inhibitors; N-terminal Xaa-Pro-Lys N-methyltransferase 1 (Homo sapiens), Q9BV86; NTMT1 MTase-Glo SAH luminescence, purified enzyme; AID 1645870, 2021; hit rate 2.5% among 59,000; further: nearly all actives have a fitted effect of over 65% in size
CLK4 KinaseGlo – Confirmation Assay for Inhibitors of CDC-like Kinase 4 (Kinase-Glo Assay): SAR round 2 | shares compounds with NTMT1 inhibitor | recombinant Clk4, Kinase-Glo ATP luminescence, 4.5 h | Potency, µM (doses to about 76.9 µM), usual class: inhibitors | hit rate 90% among 90 | AID 493204, 2011
Sfp PPTase inh – qHTS Assay for Inhibitos of Bacillus subtilis Sfp phosphopantetheinyl transferase (PPTase): Chemistry Optimization Followup | shares compounds with NTMT1 inhibitor | purified Sfp PPTase enzyme activity, qHTS | Potency, µM (highest dose often 114 µM), most hits filed as inhibitors | hit rate 78% among 230 | AID 540350, 2011
Bsub HM489 growth – qHTS for Inhibitos of Bacillus subtilis Sfp phosphopantetheinyl transferase (PPTase): Chemistry Optimization Followup in B. Subtilis HM489 | shares compounds with NTMT1 inhibitor | B. subtilis HM489 (acpS-) growth, BacTiter-Glo, 5 h | Potency, µM (top dose mostly 114 µM), actives largely listed as inhibitors | hit rate 50% among 220 | AID 540353, 2011
Sfp gel opt – Gel-Based Assay for Inhibitos of Bacillus subtilis Sfp phosphopantetheinyl transferase (PPTase): Chemistry Optimization Followup; shares compounds with NTMT1 inhibitor; purified Sfp PPTase, gel-based product detection; Potency, µM (highest dose often 250 µM), hits mostly inhibitors; hit rate 54% among 220; AID 540355, 2011
Sfp gel – qHTS Assay for Inhibitors of Bacillus subtilis Sfp phosphopantetheinyl transferase (PPTase): Gel Based Assay | shares compounds with NTMT1 inhibitor | purified Sfp PPTase, gel-based product detection | Potency, µM (series often up to 250 µM), hits mostly inhibitors | hit rate 90% among 45 | AID 602362, 2012
Sfp SAR2 – qHTS Assay for Inhibitors of Bacillus subtilis Sfp phosphopantetheinyl transferase (PPTase): SAR Round 2 | shares compounds with NTMT1 inhibitor | purified Sfp enzyme, PPTase activity, qHTS | Potency, µM (series often up to 57.1 µM), hits mostly inhibitors | hit rate 87% among 230
hGST A1-1 inh – qHTS Assay for Inhibitors of Bacillus subtilis Sfp phosphopantetheinyl transferase (PPTase): SAR in hGST A1-1. Potency, µM (top dose mostly 114 µM), usual class: inhibitors. AID 602391, 2012. 55 tested, under 10 active. shares compounds with NTMT1 inhibitor. hGST A1-1 enzyme activity counter-screen, qHTS
HSD17B4 counter – Extended Characterization of HPGD Inhibitors: Counterscreen Against HSD17b4; shares compounds with NTMT1 inhibitor; purified HSD17B4, estradiol/NAD+, NADH fluorescence; Potency, µM (doses to about 57.1 µM), hits mostly inhibitors; hit rate 10% among 230; AID 743187, 2013
Target sequence (P51659 whole entry, looked up): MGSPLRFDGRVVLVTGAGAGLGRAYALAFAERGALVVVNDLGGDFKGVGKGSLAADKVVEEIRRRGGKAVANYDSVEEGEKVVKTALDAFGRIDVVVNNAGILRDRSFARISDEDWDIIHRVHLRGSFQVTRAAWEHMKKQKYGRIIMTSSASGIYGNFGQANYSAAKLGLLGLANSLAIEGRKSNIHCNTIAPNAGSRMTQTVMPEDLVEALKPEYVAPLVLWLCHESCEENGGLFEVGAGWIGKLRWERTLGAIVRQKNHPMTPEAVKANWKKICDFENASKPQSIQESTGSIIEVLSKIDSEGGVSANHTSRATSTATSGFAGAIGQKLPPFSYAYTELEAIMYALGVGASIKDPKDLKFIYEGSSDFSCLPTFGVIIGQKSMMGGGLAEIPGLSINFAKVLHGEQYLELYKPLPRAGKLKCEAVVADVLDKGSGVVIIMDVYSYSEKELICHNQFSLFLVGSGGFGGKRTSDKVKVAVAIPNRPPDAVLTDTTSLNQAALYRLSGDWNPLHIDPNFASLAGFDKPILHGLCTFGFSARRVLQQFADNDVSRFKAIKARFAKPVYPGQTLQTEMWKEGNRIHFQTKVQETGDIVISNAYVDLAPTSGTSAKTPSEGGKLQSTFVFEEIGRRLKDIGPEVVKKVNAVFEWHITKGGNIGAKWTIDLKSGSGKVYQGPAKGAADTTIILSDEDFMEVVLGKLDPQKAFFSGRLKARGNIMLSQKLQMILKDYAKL
ALDH1A1 inh – Extended Characterization of HPGD Inhibitors: Counterscreen Against ALDH1A1; shares compounds with NTMT1 inhibitor; recombinant ALDH1A1, NADH fluorescence, propionaldehyde/NAD+; Potency, µM (doses to about 57.1 µM), hits mostly inhibitors; hit rate 93% among 230
NNMT counter – Counterscreen qHTS for Inhibitors of N-terminal methyltransferase 1 (NTMT1): NNMT MTaseGlo assay | shares compounds with NTMT1 inhibitor | NNMT MTase-Glo luminescence, SAH detection | Potency, µM (titrated, usually from 57.1 µM), most hits filed as inhibitors | hit rate 10% among 120 | AID 1645878, 2021
Large screens that a line does not name were inactive (follow-up assays come after a bar, where shown); ! = not confirmed by another sample. The list is not random: actives were taken first. Their share in the collection is about 2.4%. The call rests on the fitted dose curve; in most records, active means well fitted curve in the direction sought with a large enough effect; inconclusive means small, poorly fitted or top-dose-only effect, or another doubt; inactive means no such curve, though single readings can be large; an effect the other way counts as inactive or inconclusive.

Cc1cc(C)nc(NC(=S)N2CCN(c3ccncc3)CC2)c1	NTMT1 inhibitor inconclusive (no result: HTT-AS promoter, HTT promoter inh) | Sfp PPTase inh inconclusive | Bsub HM489 growth inactive | Sfp gel opt inactive | Sfp SAR2 3.2µM | HSD17B4 counter inactive | ALDH1A1 inh 30µM
CC(=O)OC1CC(=O)C2(C)C3CC4=C(OC(C)CC4=O)OC3(C)CCC2C1(C)C (stereo not given)	none (no result: HTT-AS promoter, HTT promoter inh)
COC(=O)c1ccc(-c2c(NC(C)=O)sc3c2CCNC3)cc1	none (no result: HTT-AS promoter, HTT promoter inh)
OCc1ccc(-c2ccc(-c3ccc(CO)s3)o2)s1	NTMT1 inhibitor inconclusive | NNMT counter inactive
CCn1c(=O)c(-c2ccn[nH]2)cc2c(C)nc(N)nc21	none (no result: HTT-AS promoter, HTT promoter inh) | NNMT counter inactive
NCc1c[nH]c(=S)n1[C@@H]1CCc2c(F)cc(F)cc2C1	none (no result: HTT-AS promoter, HTT promoter inh)
Cc1cc(C)nc(NC(=S)N2CC3CN(c4ccc(Cl)cc4C(F)(F)F)CC3C2)c1 (stereo not given)	NTMT1 inhibitor inconclusive (no result: HTT-AS promoter, HTT promoter inh) | Sfp PPTase inh 0.26µM | Sfp SAR2 0.73µM | hGST A1-1 inh inconclusive | HSD17B4 counter inactive | ALDH1A1 inh 8.6µM
CC(C)(C)Cn1c(N)nc2ccc(-c3[nH]c(C(C)(C)C)nc3-c3ccc(F)cc3)nc21	HTT promoter inh inconclusive, NTMT1 inhibitor 13µM | NNMT counter 14µM
Cc1noc(C)c1-c1ccc2ncnc(NCc3ccc(C(F)(F)F)cc3)c2c1	none (no result: HTT-AS promoter, HTT promoter inh)
Cc1cc(C)nc(NC(=S)N2CCN(c3ccc(F)c(F)c3F)CC2)c1	NTMT1 inhibitor inconclusive (no result: HTT-AS promoter, HTT promoter inh) | Sfp PPTase inh 2.1µM | Bsub HM489 growth 21µM | Sfp gel opt 7.9µM | Sfp gel 2.4µM | Sfp SAR2 1µM | hGST A1-1 inh inactive | HSD17B4 counter inactive | ALDH1A1 inh 9.6µM
Cc1c(-c2ccc3c(c2)OCO3)oc2ccc(C(O)C(C)O)cc12 (stereo not given)	none (no result: HTT-AS promoter, HTT promoter inh)
O=C([C@@H]1CCCN(c2ccc3[nH]c(C4(n5cc(Cl)cn5)CC4)nc3n2)C1)N1CCCC1	NTMT1 inhibitor inconclusive (no result: HTT-AS promoter, HTT promoter inh) | NNMT counter inactive
Cc1cc(C)c(NC(=O)CSc2nc(=O)n(Cc3ccncc3)c3c2CCC3)c(C)c1	HTT-AS promoter inconclusive
Cc1cc(C(=O)N2CCN(c3ccccc3F)CC2)c2c(C)nn(-c3ccccc3)c2n1	HTT promoter inh inconclusive
Nc1cc(COc2c(Cl)cc(C[C@H](N)C(=O)O)cc2Cl)c2oc(-c3ccccc3)nc2c1	none (no result: HTT-AS promoter, HTT promoter inh)
c1nc(NCc2ccc3c(c2)OCO3)c2cc(-c3ccc4c(c3)OCCO4)ccc2n1	none (no result: HTT-AS promoter, HTT promoter inh)
Cc1cc(C)nc(NC(=S)N2CCN(c3ccc(C(=O)O)cc3)CC2)c1	NTMT1 inhibitor inconclusive (no result: HTT-AS promoter, HTT promoter inh) | Sfp PPTase inh 9.4µM | Bsub HM489 growth inactive | Sfp gel opt inactive | Sfp SAR2 3.2µM | HSD17B4 counter inconclusive | ALDH1A1 inh 22µM
O=C(Nc1ccc(-n2cncn2)c(F)c1)Nc1nnc(-c2ccncc2)s1	none (no result: HTT-AS promoter, HTT promoter inh)
Cc1cc(CS(=O)(=O)c2ccccc2)cc(OCc2ccc(CN3CCC[C@@H]3CO)cc2)c1	NTMT1 inhibitor 8.9µM! (no result: HTT-AS promoter, HTT promoter inh) | NNMT counter inactive
CCOC(=O)c1cnc2ccc(C)cc2c1NCCc1ccc(OC)c(OC)c1	none
Cc1ccc(NS(=O)(=O)c2cc3c(cc2NCCO)NC(=O)CC3)cc1C	none (no result: HTT-AS promoter, HTT promoter inh)
Cc1ccc(C(=O)N(Cc2ccco2)Cc2sccc2C)cc1	none
Cc1cc(-c2ncc(CC(=O)Nc3ccc(-c4cnccn4)cn3)cc2C)ccn1	none | NNMT counter inconclusive
COc1cc(N2CCN(C(C)=O)CC2)ccc1Nc1ncc(Cl)c(Nc2ccc(N3CCN(C(C)=O)CC3)cc2OC)n1	NTMT1 inhibitor 20µM (no result: HTT-AS promoter, HTT promoter inh) | NNMT counter inconclusive
O=C(Cc1c(F)cccc1F)Nc1cc(OCc2ccc(Cl)cc2)ccn1	none (no result: HTT-AS promoter, HTT promoter inh) | NNMT counter inconclusive
OC/C=C/c1ccc(O[C@@H]2O[C@H](CO)[C@@H](O)[C@H](O)[C@H]2O)cc1	none (no result: HTT-AS promoter, HTT promoter inh)

Source: PubChem
